Several values for one entry are separate records, joined by “and”; a condition that tells them apart may be missing. Identical values can stand only once. Inconclusive results are not listed. Where a structure was tested more than once in an assay, its records may differ in their call. Activity calls are given as the source filed them. Unless noted, calls come from the whole dose curve; as a rule, active = well fitted curve in the direction sought with a large enough effect; inconclusive = small, poorly fitted or top-dose-only effect, or another doubt; inactive = no such curve, though single readings can be large; an effect the other way counts as inactive or inconclusive.

Consider 41 compounds from PubChem BioAssay (NCATS).

The target in test [1] is 3',5'-cyclic-AMP phosphodiesterase 4B (Homo sapiens) (UniProt Q07343). The test can be described thus: qHTS Assay for Inhibitors of PDE-IV (AID 607; active = well fitted activation curve with a large enough effect in the main read-out, with a control signal flat, not every such curve was filed as active). The following applies: HEK293 ACTOne CNG channel cells, membrane potential fluorescence; series mostly up to 22.9 µM. An outline of the steps:
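Live HEK293 cells with a modified cyclic nucleotide-gated (CNG) channel report intracellular cAMP via membrane-potential dye fluorescence (ex 535/em 590 nm). Endogenous PDE-IV was targeted. Compounds were tested at up to 22.9 uM final; RO 20-1724 100 uM served as control.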

The target in test [2] is Guanine nucleotide-binding protein G(i) subunit alpha-1 (Homo sapiens) (UniProt P63096). The test can be described thus: qHTS Assay for Inhibitors of RGS12 GoLoco Motif Activity (Green Fluorophore) (AID 879). Note: potency is the fitted concentration of half-maximal effect. The following applies: Galphai1/FITC-RGS12 GoLoco peptide, fluorescence polarization; series mostly up to 57.1 µM. An outline of the steps:
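Fluorescence polarization assay: 50 nM Gαi1 with 10 nM FITC-labeled RGS12 GoLoco peptide in 10 mM Tris pH 7.5, 150 mM NaCl, 0.1 mM GDP, 0.05% NP40, 10 min at room temperature with compound.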

The target of test [3] is Cytochrome P450 3A4 (Homo sapiens) (UniProt P08684). The test can be described thus: qHTS Assay for Inhibitors and Substrates of Cytochrome P450 3A4 (AID 884). Note: nearly all actives have a fitted effect of over 50% in size. Note: potency is the fitted concentration of half-maximal effect. The following applies: recombinant CYP3A4, Luciferin-PPXE luminescence; series mostly up to 57.1 µM. The gist of the method:
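20 nM human CYP3A4 with 25 uM Luciferin-PPXE (at KM) in 200 mM KPO4, preincubated 10 min with compound; NADPH regeneration started a 60 min RT reaction. Luciferin detected by luminescence, normalized to 57 uM ketoconazole as full inhibition.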

Test [4] concerns the target Cytochrome P450 2C9 (Homo sapiens) (UniProt P11712). The test can be described thus: qHTS Assay for Inhibitors and Substrates of Cytochrome P450 2C9 (AID 883). Note: nearly all actives have a fitted effect of over 60% in size. Note: potency is the fitted concentration of half-maximal effect. The following applies: recombinant CYP2C9, luciferin-H luminescence, 60 min; series mostly up to 57.1 µM. An outline of the steps: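 Signal: luciferase luminescence reporting luciferin produced by CYP2C9. Conditions: 10nM enzyme, Luciferin-H 100uM at KM, 25mM KPO4, 37C, 60 min NADPH-driven reaction. Reference: 57uM sulphaphenazole as 100% inhibition.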

Test [5] deals with Cytochrome P450 2D6 (Homo sapiens) (UniProt P10635). The test can be described thus: qHTS Assay for Inhibitors and Substrates of Cytochrome P450 2D6 (AID 891). Note: nearly all actives have a fitted effect of over 60% in size. Note: potency is the fitted concentration of half-maximal effect. The following applies: recombinant CYP2D6, luciferin-ME EGE luminescence; series mostly up to 57.1 µM. The gist of the method:
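Human CYP2D6 (5 nM) with 30 uM Luciferin-ME EGE (at Km) in 100 mM KPO4, compound preincubated 10 min, then NADPH regeneration system for 60 min at room temperature. Luciferin read by luminescence; normalized to 1.43 uM quinidine.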

In test [6] the target is Cytochrome P450 3A4 (Homo sapiens) (UniProt P08684). As to the kind of experiment: qHTS Assay for Activators of Cytochrome P450 3A4 (AID 885). Note: nearly all actives have a fitted effect of over 65% in size. Note: potency is the fitted concentration of half-maximal effect. Conditions: recombinant CYP3A4, Luciferin-PPXE luminescence, 60 min; series mostly up to 57.1 µM. An outline of the steps: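 Quantitative HTS format: compounds preincubated with 20nM human CYP3A4 and Luciferin-PPXE substrate at KM, reaction started by NADPH regeneration, stopped after 60 min, luciferase luminescence read 20 min later.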
Cytochrome P450 3A4 (Homo sapiens), sequence (P08684 whole entry, looked up): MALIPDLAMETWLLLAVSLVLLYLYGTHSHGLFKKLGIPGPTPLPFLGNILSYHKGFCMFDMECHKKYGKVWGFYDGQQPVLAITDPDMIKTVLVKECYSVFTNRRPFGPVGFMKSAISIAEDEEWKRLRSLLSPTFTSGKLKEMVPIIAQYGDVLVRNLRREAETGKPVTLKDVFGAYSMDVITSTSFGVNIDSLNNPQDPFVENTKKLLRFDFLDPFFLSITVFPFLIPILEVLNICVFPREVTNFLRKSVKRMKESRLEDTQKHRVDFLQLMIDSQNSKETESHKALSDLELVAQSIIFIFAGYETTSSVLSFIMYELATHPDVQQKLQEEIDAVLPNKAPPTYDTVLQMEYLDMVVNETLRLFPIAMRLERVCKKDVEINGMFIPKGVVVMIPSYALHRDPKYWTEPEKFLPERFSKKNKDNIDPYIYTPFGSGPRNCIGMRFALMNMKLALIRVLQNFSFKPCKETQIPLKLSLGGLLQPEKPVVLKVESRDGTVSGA

Cytochrome P450 2D6 (Homo sapiens), sequence (P10635 whole entry, looked up): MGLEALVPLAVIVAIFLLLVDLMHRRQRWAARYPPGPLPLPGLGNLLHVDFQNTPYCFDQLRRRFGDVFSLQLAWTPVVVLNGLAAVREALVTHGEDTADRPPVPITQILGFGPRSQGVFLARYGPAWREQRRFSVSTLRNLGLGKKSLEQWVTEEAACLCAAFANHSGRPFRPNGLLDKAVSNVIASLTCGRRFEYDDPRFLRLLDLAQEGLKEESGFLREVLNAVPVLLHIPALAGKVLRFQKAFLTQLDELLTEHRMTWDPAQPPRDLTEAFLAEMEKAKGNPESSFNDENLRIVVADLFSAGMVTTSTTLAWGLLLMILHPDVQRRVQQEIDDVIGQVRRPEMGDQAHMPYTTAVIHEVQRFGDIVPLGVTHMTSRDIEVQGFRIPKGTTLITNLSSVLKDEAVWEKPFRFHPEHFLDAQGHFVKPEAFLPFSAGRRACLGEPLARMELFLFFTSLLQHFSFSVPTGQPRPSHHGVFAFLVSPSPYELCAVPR
Guanine nucleotide-binding protein G(i) subunit alpha-1 (Homo sapiens), sequence (P63096 whole entry, looked up): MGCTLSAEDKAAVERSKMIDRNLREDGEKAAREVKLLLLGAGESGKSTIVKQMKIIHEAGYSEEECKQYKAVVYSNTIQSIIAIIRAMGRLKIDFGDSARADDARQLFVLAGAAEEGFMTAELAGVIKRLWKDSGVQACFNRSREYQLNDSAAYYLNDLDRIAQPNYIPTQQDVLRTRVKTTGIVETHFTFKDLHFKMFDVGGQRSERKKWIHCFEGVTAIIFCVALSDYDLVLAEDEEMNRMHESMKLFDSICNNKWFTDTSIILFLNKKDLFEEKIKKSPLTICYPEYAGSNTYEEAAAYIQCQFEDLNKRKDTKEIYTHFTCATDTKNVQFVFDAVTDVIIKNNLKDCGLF
3',5'-cyclic-AMP phosphodiesterase 4B (Homo sapiens), sequence (Q07343 whole entry, looked up): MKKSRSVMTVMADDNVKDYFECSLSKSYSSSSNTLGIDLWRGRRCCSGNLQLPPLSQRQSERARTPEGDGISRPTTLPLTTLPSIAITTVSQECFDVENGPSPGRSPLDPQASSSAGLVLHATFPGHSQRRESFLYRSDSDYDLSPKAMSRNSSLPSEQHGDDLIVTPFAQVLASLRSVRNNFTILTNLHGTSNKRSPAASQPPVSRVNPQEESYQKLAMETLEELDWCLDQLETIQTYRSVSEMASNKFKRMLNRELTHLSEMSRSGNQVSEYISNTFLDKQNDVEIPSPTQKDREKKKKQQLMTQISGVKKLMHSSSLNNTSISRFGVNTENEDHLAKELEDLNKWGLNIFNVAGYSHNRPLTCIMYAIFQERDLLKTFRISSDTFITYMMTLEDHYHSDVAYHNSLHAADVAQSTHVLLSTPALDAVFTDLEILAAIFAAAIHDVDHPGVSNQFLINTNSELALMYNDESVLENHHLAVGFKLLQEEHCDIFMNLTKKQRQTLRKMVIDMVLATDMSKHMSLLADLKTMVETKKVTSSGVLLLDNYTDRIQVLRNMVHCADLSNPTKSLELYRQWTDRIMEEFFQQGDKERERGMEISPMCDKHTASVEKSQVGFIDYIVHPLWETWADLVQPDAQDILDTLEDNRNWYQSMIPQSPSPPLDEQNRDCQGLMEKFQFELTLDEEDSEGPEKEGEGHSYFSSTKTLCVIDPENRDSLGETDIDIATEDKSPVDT
Cytochrome P450 2C9 (Homo sapiens), sequence (P11712 whole entry, looked up): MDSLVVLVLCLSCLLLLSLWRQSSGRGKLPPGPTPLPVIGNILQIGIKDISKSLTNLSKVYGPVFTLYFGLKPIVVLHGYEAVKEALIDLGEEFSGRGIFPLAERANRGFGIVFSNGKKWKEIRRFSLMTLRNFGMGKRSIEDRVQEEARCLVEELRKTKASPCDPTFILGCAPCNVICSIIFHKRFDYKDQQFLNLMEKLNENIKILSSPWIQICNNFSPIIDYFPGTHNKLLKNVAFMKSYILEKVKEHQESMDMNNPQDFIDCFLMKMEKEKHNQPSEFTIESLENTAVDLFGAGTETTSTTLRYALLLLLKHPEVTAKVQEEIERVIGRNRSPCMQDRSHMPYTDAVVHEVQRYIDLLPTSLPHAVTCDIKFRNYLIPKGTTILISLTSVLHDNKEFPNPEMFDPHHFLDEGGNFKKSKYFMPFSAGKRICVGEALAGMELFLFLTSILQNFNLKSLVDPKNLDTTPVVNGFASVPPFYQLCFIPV

As for `CCCCCCCCCCC/C=C\C(C)(C)/C=C\CCCC(=O)O`, the Potency result in test [1], in test [2] and in test [3] was “inactive” each time.
As to `CN[C@H](CC(=O)O)C(=O)O`, the Potency result in test [1], in test [2], in test [4], in test [3] and in test [5] was “inactive” in each case.
Turning to `CCCCCCN(CCCCCC)C(=O)Cc1c(-c2ccc(F)cc2)[nH]c2ccccc12`, the Potency result in test [1], in test [2], in test [4], in test [6] and in test [5] was “inactive” in each case. For the same compound, the Potency in test [3] is 2510 nM (active).
In the case of `CCCCOC(=O)NS(=O)(=O)c1sc(CC(C)C)cc1-c1ccc(Cn2c(CC)nc3c(C)cc(C)nc32)cc1`, the Potency entry in test [1], in test [2] and in test [6] was “inactive” throughout. The Potency in test [3] was 3160 nM (active).
For `Cn1cc(C(=O)OCC2CCN(CCNS(C)(=O)=O)CC2)c2ccccc21`, the Potency result in test [1], in test [2], in test [4] and in test [5] was “inactive” each time.
For `CNc1cc(NS(=O)(=O)c2ccc(N)cc2)nc(NC)n1`, the Potency result in test [1], in test [2] and in test [6] was “inactive” in each case. For the same compound, the values for the Potency in test [4] and in test [3] were 2000 nM (active) and 794 nM (active), respectively.
Consider `COCc1nc2c([nH]1)c(=O)n(C)c(=O)n2CC(C)C`, for which the Potency entry in test [1], in test [2], in test [4], in test [6] and in test [5] was “inactive” each time.
Turning to `N[C@@H](Cc1c[nH]c2ccccc12)C(=O)O`, the Potency entry in test [1] and in test [2] was “inactive” each time.
As to `NC(N)=NC(N)=Nc1ccccc1`, the Potency result in test [1], in test [2], in test [4], in test [3] and in test [5] was “inactive” each time.
For the compound `CCN(CC)CCOC(=O)c1cc(Cl)c(N)cc1OC`, the Potency entry in test [1], in test [2], in test [4], in test [3] and in test [6] was “inactive” throughout.
Consider `CCN1C(=O)C=CC1=O`, for which the Potency result in test [1] and in test [2] was “inactive” in each case.
With `NS(=O)(=O)c1cccc2c1c([N+](=O)[O-])cc1nc(O)c(O)nc12`, the Potency entry in test [1] and in test [2] was “inactive” in each case.
Regarding `CCn1c(=O)[nH]c2cc(Cl)c(Cl)cc21`, the Potency entry in test [1], in test [2], in test [4], in test [6] and in test [5] was “inactive” each time.
For `O=C(O)C1=CC(=C(c2ccc(O)c(C(=O)O)c2)c2ccc(O)c(C(=O)O)c2)C=CC1=O`, the Potency result in test [1] and in test [3] was “inactive” each time. For the same compound, the Potency in test [2] was 15800 nM (active).
With `CNC(=O)c1cc2c(cn1)[nH]c1ccccc12`, the Potency result in test [1], in test [2], in test [4], in test [6] and in test [5] was “inactive” throughout.
Regarding `CC[N+](CC)(CC)CC(=O)Nc1c(C)cccc1C`, the Potency entry in test [1], in test [2] and in test [4] was “inactive” each time.
As to `CN(C)S(=O)(=O)c1ccc2c(c1)/C(=C/c1cc3c([nH]1)CCCC3)C(=O)N2`, the Potency result in test [1], in test [2] and in test [6] was “inactive” throughout. Also, in test [3], the Potency was 5010 nM (active).
Take `O=C(O)c1ccccc1Nc1cccc(OCc2ccc3ccccc3n2)c1`: the Potency entry in test [1], in test [2] and in test [6] was “inactive” in each case. The Potency in test [4] is 31600 nM (active); in test [3], 1580 nM (active); in test [5] it was “inactive and 7.94 µM (active)”.
As to `O=[N+]([O-])c1cccc2c(Br)[nH]nc12`, the Potency entry in test [1], in test [2], in test [4] and in test [6] was “inactive” in each case.
Turning to `N[C@H](C(=O)O)c1cc(O)cc(O)c1`, the Potency entry in test [1], in test [2], in test [4], in test [6] and in test [5] was “inactive” throughout.
For `NCCCCN`, the Potency result in test [1], in test [2] and in test [3] was “inactive” throughout.
As to `Nc1ccc2c3c(cccc13)C(=O)NC2=O`, the Potency entry in test [1], in test [4] and in test [6] was “inactive” in each case. Further, the Potency in test [2] was 794 nM (active).
Take `O=C(O)c1cc2cc(F)ccc2[nH]1`: the Potency result in test [1], in test [2], in test [4], in test [3] and in test [5] was “inactive” in each case.
`O=C(O)c1ccccc1Nc1ccccc1`: the Potency result in test [1], in test [2] and in test [6] was “inactive” throughout.
Turning to `Nc1ncnc2c1c(-c1ccc(Oc3ccccc3)cc1)cn2C1CCCC1`, the Potency result in test [1], in test [2] and in test [3] was “inactive” throughout. Further, in test [6], the Potency was 3160 nM (active).
Regarding `c1ccc(CN2CCC3(CCCc4ccccc43)CC2)cc1`, the Potency result in test [1] and in test [3] was “inactive” in each case. In addition, the Potency in test [6] was 25100 nM (active); in test [5], 251 nM (active).
For `O=C(c1ccc2c(c1)OCCO2)N1CCCCC1`, the Potency entry in test [1], in test [4] and in test [5] was “inactive” each time.
As to `COc1cc2c(CCNC(C)=O)c[nH]c2cc1O`, the Potency entry in test [1], in test [2] and in test [6] was “inactive” throughout.
For `O=c1[nH]c2cc(Cl)ccc2c(O)c1-c1ccc(Oc2ccccc2)cc1`, the Potency result in test [1], in test [2] and in test [6] was “inactive” each time.
As to `Cc1nc(N=Nc2ccc(C(=O)O)cc2)c(COP(=O)(O)O)c(C=O)c1O`, the Potency entry in test [1], in test [4] and in test [6] was “inactive” in each case.
For the compound `O=C(O)C1=CCCNC1`, the Potency result in test [1] and in test [3] was “inactive” in each case.
On to `COc1ccc2c(c1)c(CC(=O)O)c(C)n2Cc1ccc(Cl)cc1`, for which the Potency entry in test [1] and in test [6] was “inactive” in each case.
With `COc1ccccc1N1CCN(CCCCN2C(=O)c3ccccc3C2=O)CC1`, the Potency entry in test [1], in test [2] and in test [6] was “inactive” throughout.
As to `Nc1ccc(N2C(=O)c3ccccc3C2=O)c(Cl)c1`, the Potency result in test [1], in test [2] and in test [6] was “inactive” each time.
As to `N#CC(C#N)=C(N)/C(C#N)=C/c1ccc(O)cc1`, the Potency result in test [1], in test [2] and in test [6] was “inactive” in each case.
For `O=C1Cc2c([nH]c3ccc(Br)cc23)-c2ccccc2N1`, the Potency result in test [1] and in test [6] was “inactive” throughout. In addition, the Potency entry in test [5] is “inactive and 398 nM (active)”.
On to `C=CC[C@H](N)C(=O)O`, for which the Potency entry in test [1] and in test [3] was “inactive” each time.
On to `O=C(O)Cc1c[nH]c2ccc(O)cc12`, for which the Potency result in test [1] and in test [4] was “inactive” throughout.
Turning to `O=c1onc2n1-c1cc(Br)ccc1OC2`, the Potency entry in test [1], in test [2] and in test [6] was “inactive” each time.
With `[Li+]`, the Potency result in test [1] and in test [6] was “inactive” each time.
Take `O=C(N[C@@H](Cc1ccccc1)C(=O)CCl)OCc1ccccc1`: the Potency result in test [1] and in test [6] was “inactive” throughout.
